“And” between values parts separate entries of the source, which are not always exact repeats. Equal values may be shown once. Results filed as inconclusive are left out. Values without a mark were called inactive. The source made the active and inactive calls. The call rests on the fitted dose curve; in most records, active means well fitted curve in the direction sought with a large enough effect; inconclusive means small, poorly fitted or top-dose-only effect, or another doubt; inactive means no such curve, though single readings can be large; an effect the other way counts as inactive or inconclusive.

This note sets out measurements from PubChem BioAssay (NCATS).

Assay [1] concerns the target Cellular tumor antigen p53 (Homo sapiens) (UniProt P04637). The assay can be described thus: Primary qHTS for small molecule compounds that upregulate eGFP-tagged delta133p53alpha (in N-terminal) cells. (AID 2060322).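 Further: cells pre-induced with doxycycline then dosed without doxycycline; series mostly up to about 56 µM; 0% = DMSO vehicle and 100% = reference activator; nearly all actives have a fitted effect of over 75% in size.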 To be noted: NCI-H358 eGFP-delta133p53alpha fluorescence, 24 h; activation: hits give high values. Summed up:
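NCI-H358 cells pre-induced 24 h with 10 ng/ml doxycycline for eGFP-delta133p53alpha, plated dox-free and exposed 24 h at 37C to titrated compounds. Fixed, Hoechst-stained; gated GFP peak intensity by laser scanning cytometry, normalized to DMSO (0%) and 57.5 uM 5-azacytidine (100%).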

Assay [2] has as its target Retinaldehyde dehydrogenase 3 (Homo sapiens) (UniProt P47895). Kind of assay: qHTS for Inhibitors of the Aldehyde Dehydrogenase Family (ALDH1A3) Validation screen (AID 2061312). Further: on the % scale 0 is the no-effect control and ±100 the full control effect; nearly all actives have a fitted effect of over 45% in size. On the technique in general: Quantitative high-throughput screening tests each substance at several concentrations.
Assay [3] in a line: BET inhibitor-based combinations targeting novel dependencies in MECOM-rearranged (r) AML: SET-2 cell line (AID 2202231). Further: nearly all actives have a fitted effect of over 35% in size. Further: potency means the concentration at half of the fitted maximal effect.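 On viability: plate controls were DMSO treated cells for no effect and wells without cells for full effect.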 Particulars: SET-2 AML cells viability, CellTiter-Glo luminescence, 48 h; viability: hits give low values, concentration not given here. Summed up: (§1)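 Readout: CellTiter-Glo luminescence. Exposure: 48 h, 11 concentrations, 500 cells/well. Metric: AUC and within-line Z-AUC after DMSO/empty-well normalization.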
(Cellular ATP, detected with luciferase, serves as a proxy for viable cell number.)

Assay [4] is described as follows: BET inhibitor-based combinations targeting novel dependencies in MECOM-rearranged (r) AML: MV-4-11 cell line (AID 2202233). Further: nearly all actives have a fitted effect of over 45% in size. Further: potency means the concentration at half of the fitted maximal effect. The procedure, abridged: (§2)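 Seeding density was 500 cells/well, and drug exposure lasted 48 hr under standard culture conditions. Read-out used CellTiter-Glo reagent with a 15 min room-temperature incubation before luminescence measurement; AUC and Z-AUC summarize the normalized responses.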

Assay [5] in a line: BET inhibitor-based combinations targeting novel dependencies in MECOM-rearranged (r) AML: UCSD-AML1 cell line (AID 2202235).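 Further: series mostly up to about 46 µM; plate controls were DMSO vehicle wells for no effect and blank wells for full effect; nearly all actives have a fitted effect of over 40% in size.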 Summed up: as §2
Assay [6] can be described thus: BET inhibitor-based combinations targeting novel dependencies in MECOM-rearranged (r) AML: AML-191 cell line (AID 2202236; further: nearly all actives have a fitted effect of over 35% in size; further: potency means the concentration at half of the fitted maximal effect). The procedure, abridged:
as §1

For assay [7], the target named is Retinaldehyde dehydrogenase 3 (Homo sapiens) (UniProt P47895). Kind of assay: qHTS for Inhibitors of the Aldehyde Dehydrogenase Family (ALDH1A3) Primary screen (AID 2061315).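 Further: plate controls were DMSO vehicle for no effect and reference inhibitor for full effect.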
A short description of assay [8]: BET inhibitor-based combinations targeting novel dependencies in MECOM-rearranged (r) AML: OCI-AML3 cell line (AID 2202232). Further: potency means the concentration at half of the fitted maximal effect; nearly all actives have a fitted effect of over 35% in size. Particulars: Potency: OCI-AML3 viability. The procedure, abridged: as §1
Assay [9] can be described thus: BET inhibitor-based combinations targeting novel dependencies in MECOM-rearranged (r) AML: HNT-34 cell line (AID 2202234). Further: potency means the concentration at half of the fitted maximal effect; nearly all actives have a fitted effect of over 35% in size. Summed up: as §2
Assay [10] can be described thus: BET inhibitor-based combinations targeting novel dependencies in MECOM-rearranged (r) AML: AML-194 cell line (AID 2202237; further: potency means the concentration at half of the fitted maximal effect; nearly all actives have a fitted effect of over 40% in size). The procedure, abridged: as §1

Sequence of Cellular tumor antigen p53 (Homo sapiens) (P04637 whole entry, looked up): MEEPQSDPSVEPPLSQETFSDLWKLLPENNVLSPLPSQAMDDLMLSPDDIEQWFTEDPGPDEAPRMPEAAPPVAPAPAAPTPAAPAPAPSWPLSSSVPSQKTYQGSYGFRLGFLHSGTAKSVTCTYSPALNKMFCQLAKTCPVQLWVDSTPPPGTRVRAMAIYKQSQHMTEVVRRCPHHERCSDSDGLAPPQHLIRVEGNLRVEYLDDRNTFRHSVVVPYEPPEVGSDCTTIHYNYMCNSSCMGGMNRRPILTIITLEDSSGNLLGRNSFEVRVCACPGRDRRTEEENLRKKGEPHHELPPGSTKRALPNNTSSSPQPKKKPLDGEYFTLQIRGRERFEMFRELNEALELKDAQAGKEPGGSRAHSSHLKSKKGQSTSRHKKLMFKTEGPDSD

Usually viability stands for a read-out of living cells in per cent, often relative to untreated cells. As to `Cc1ccccc1C(C(=O)NC1CCCCC1)N(C(=O)Cn1ccnc1C)c1cccc(F)c1` (centres undefined), in [1], the activation was -12.7% and -11.5%. Also, the Potency result in [2], in [4], in assay [5] and in assay [6] was “inactive” each time. In addition, in [3], the viability was 116%.

For the compound `CCCNCCc1ccc(NS(=O)(=O)c2ccc(OC(F)(F)F)cc2)cc1`, in assay [1], the activation is 6.68%. The Potency result in [7] is “inactive”.

`C=Cc1cc2oc(-c3ccc(O)c(F)c3)nc2cc1O`: the activation in assay [1] is -1%. Also, the Potency entry in assay [7] was “inactive”.

With `O=c1[nH]cnc2c([C@@H]3N[C@H](CO)[C@@H](O)[C@H]3O)c[nH]c12`, in [1], the activation is 10.3%. Further, the Potency entry in assay [7] is “inactive”.

As for `CCOc1nc2cccc(C(=O)OCc3oc(=O)oc3C)c2n1Cc1ccc(-c2ccccc2-c2noc(O)n2)cc1`, in assay [1], the activation is 0%. In addition, the Potency entry in [2] and in [7] was “inactive” each time.

Take `O[C@@H](COc1cccc2ncccc12)CN1CCN(C2c3ccccc3[C@@H]3[C@H](c4ccccc42)C3(F)F)CC1` (some centres undefined): the activation in assay [1] is 22%. Moreover, the Potency result in assay [2] and in [7] was “inactive” throughout. In addition, the Potency in [3] is 26.3 µM (active); in [8], 20.9 µM (active); in assay [4] it was 18.6 µM (active); in assay [9] it was 26.3 µM (active); in assay [6], 23.5 µM (active); in assay [10], 23.5 µM (active).

For `O=C(Nc1cnc(Cl)nc1)c1ccc(F)c(F)c1`, the activation in assay [1] is 5.25%. The Potency entry in [2] and in assay [7] was “inactive” each time.

Turning to `CCC(Nc1ncnc2nc[nH]c12)c1nc2cccc(F)c2c(=O)n1-c1ccccc1` (centres undefined), the activation in [1] was 4.46%. The Potency entry in [7] is “inactive”.

For the compound `CC(C)CC(=O)n1cc(C(N)=O)c(=O)cc1C(O)c1ccccc1` (centres undefined), the activation in assay [1] is -1.53%. For the same compound, the Potency entry in assay [7] is “inactive”.

On to `CC(C)C(CO)Nc1nc(Nc2ccc(C(=O)O)c(Cl)c2)c2ncn(C(C)C)c2n1` (centres undefined), for which the activation in assay [1] was 6.21%. Further, the Potency entry in assay [2] and in assay [7] was “inactive” throughout.
